This note sets out measurements from PubChem BioAssay (EPA / NIEHS).

Common to all, as to conditions: mRNA level, 48 h; actives raise or lower the signal
Read-out in assay [1]: matrix metalloproteinase-10 (MMP10), MMP10 (gene 4319)
As to the kind of experiment: LTEA_HepaRG_MMP10: Life Technologies and Expression Analysis (LTEA) Assay for matrix metalloproteinase-10 (MMP10) using HepaRG (AID 2283517). The method, boiled down: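 In differentiated HepaRG cultures kept in 0.5% DMSO, test chemicals act for 48 h over an eight-point range with a top dose of 100 uM. Expression is then quantified by TaqMan RT-PCR against ACTB, GAPDH and POLR2A.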

Read-out in a further assay: MYC, MYC (gene 4609)
As to the kind of experiment: LTEA_HepaRG_MYC: Life Technologies and Expression Analysis (LTEA) Assay for MYC using HepaRG (AID 2283518). The procedure, abridged:
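Expression changes were scored by TaqMan qRT-PCR with ACTB, GAPDH and POLR2A normalization. Cultures in serum-free induction medium received duplicate 8-point concentration series, highest 100 uM, for 48 h; DMSO (0.5%) served as baseline.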

Read-out in assay [2]: matrix metalloproteinase-3 (MMP3), MMP3 (gene 4314)
As to the kind of experiment: LTEA_HepaRG_MMP3: Life Technologies and Expression Analysis (LTEA) Assay for matrix metalloproteinase-3 (MMP3) using HepaRG (AID 2283519). The method, boiled down:
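Human liver HepaRG cultures received chemicals (top concentration 100 uM, 0.5% DMSO) for 48 h in duplicate. MMP3 mRNA induction or loss was then assessed via TaqMan qRT-PCR with housekeeping-gene normalisation.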

Read-out in assay [3]: Paternally Expressed 10 (PEG10), PEG10 (gene 23089)
As to the kind of experiment: LTEA_HepaRG_PEG10: Life Technologies and Expression Analysis (LTEA) Assay for Paternally Expressed 10 (PEG10) using HepaRG (AID 2283520).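 As to AC50: differentiated HepaRG human liver cells in serum-free induction medium with 0.5% DMSO; PEG10 transcript by qRT-PCR normalised to ACTB GAPDH and POLR2A.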 The method, boiled down:
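qRT-PCR read-out: PEG10 mRNA normalised to three housekeeping genes, fitted bidirectionally against 0.5% DMSO vehicle. HepaRG cells received test chemicals for 48 h in serum-free induction medium, 8 points, top 100 uM, half-log steps.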

Read-out in assay [4]: Nuclear factor NF-kappa-B p105 subunit (Homo sapiens) (UniProt P19838)
As to the kind of experiment: LTEA_HepaRG_NFKB1: Life Technologies and Expression Analysis (LTEA) Assay for Nuclear Factor Kappa B Subunit 1 (NFKB1) using HepaRG (AID 2283521).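 As to outcome: differentiated human HepaRG liver cells in serum-free induction medium; TaqMan qRT-PCR transcript normalised to ACTB GAPDH and POLR2A housekeeping genes.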 The method, boiled down:
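HepaRG, 48 h exposure; 8-pt half-log series from 100 uM in 0.5% DMSO; duplicates. Readout: NFKB1 mRNA by qRT-PCR (Fluidigm arrays), housekeeping-normalized. Gain/loss fit vs DMSO baseline.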

Read-out in assay [5]: Protein phosphatase 2A (PPP2R4), PTPA (gene 5524)
Nature of the assay: LTEA_HepaRG_PPP2R4: Life Technologies and Expression Analysis (LTEA) Assay for Protein phosphatase 2A (PPP2R4) using HepaRG (AID 2283522). The procedure, abridged:
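HepaRG, 48 h exposure, 8-pt half-log series from 100 uM, 0.5% DMSO vehicle, duplicates. Readout: PPP2R4 mRNA, Fluidigm qRT-PCR, housekeeping-normalized. Bidirectional curve fit vs DMSO baseline.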

Read-out in assay [6]: Phosphatase and tensin (PTEN), PTEN (gene 5728)
As to the kind of experiment: LTEA_HepaRG_PTEN: Life Technologies and Expression Analysis (LTEA) Assay for Phosphatase and tensin (PTEN) using HepaRG (AID 2283523). The procedure, abridged: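 Expression of PTEN is quantified in the human liver line HepaRG following two days of dosing (top concentration 100 uM, half-log dilutions, 0.5% DMSO). Values derive from bidirectional curve fitting relative to DMSO controls.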

Read-out in assay [7]: solute carrier (SLC22A1), SLC22A1 (gene 6580)
As to the kind of experiment: LTEA_HepaRG_SLC22A1: Life Technologies and Expression Analysis (LTEA) Assay for solute carrier (SLC22A1) using HepaRG (AID 2283524).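 As to AC50: differentiated human HepaRG liver cells in serum-free induction medium; TaqMan qRT-PCR normalized to ACTB GAPDH and POLR2A housekeeping genes.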 The procedure, abridged: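 Transcript induction or suppression of SLC22A1 in human HepaRG cultures is scored after 48 h chemical treatment, with DMSO (0.5%) as baseline for bidirectional fitting. Concentrations span eight half-log points topping at 100 uM.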

Read-out in assay [8]: NAD(P)H dehydrogenase [quinone] 1 (NQO1), NQO1 (gene 1728)
As to the kind of experiment: LTEA_HepaRG_NQO1: Life Technologies and Expression Analysis (LTEA) Assay for NAD(P)H dehydrogenase [quinone] 1 (NQO1) using HepaRG (AID 2283526). The procedure, abridged: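 qRT-PCR read-out (Fluidigm TaqMan), normalized to three housekeeping genes, after 48 h chemical exposure of HepaRG cells. Concentrations: eight points, top 100 uM, half-log steps, 0.5% DMSO vehicle. Gain or loss of signal fitted relative to DMSO.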

Read-out in assay [9]: Nuclear factor erythroid 2-related factor 2 (Homo sapiens) (UniProt Q16236)
As to the kind of experiment: LTEA_HepaRG_NFE2L2: Life Technologies and Expression Analysis (LTEA) Assay for Nuclear factor erythroid 2-related factor 2 (NFE2L2) Transcription Factor using HepaRG (AID 2283527).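 Also: TaqMan qRT-PCR transcript level normalised to ACTB GAPDH and POLR2A housekeeping genes.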 The procedure, abridged:
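Human liver HepaRG line treated in duplicate for 48 h with an eight-point series topping at 100 uM. Gene expression of NFE2L2 by qRT-PCR, bidirectionally fitted against the vehicle control.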

Read-out in assay [10]: succinate dehydrogenase complex iron sulfur subunit B (SDHB), SDHB (gene 6390)
Nature of the assay: LTEA_HepaRG_SDHB: Life Technologies and Expression Analysis (LTEA) Assay for succinate dehydrogenase complex iron sulfur subunit B (SDHB) using HepaRG (AID 2283528). The method, boiled down: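 Readout is SDHB transcript level by qRT-PCR, normalised to three housekeeping genes and fitted bidirectionally against 0.5% DMSO vehicle. Human HepaRG cells were treated for 48 h at up to 100 uM.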

Read-out in assay [11]: Signal transducer and activator of transcription 3 (Homo sapiens) (UniProt P40763)
Nature of the assay: LTEA_HepaRG_STAT3: Life Technologies and Expression Analysis (LTEA) Assay for Signal transducer and activator of transcription (STAT3) using HepaRG (AID 2283529). The procedure, abridged: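 In this transcriptional endpoint, HepaRG cultures receive test chemicals at up to 100 uM for 48 h, tested in duplicate. STAT3 mRNA is normalized to ACTB, GAPDH and POLR2A.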

Read-out in assay [12]: solute carrier (SLCO1B1), SLCO1B1 (gene 10599)
Nature of the assay: LTEA_HepaRG_SLCO1B1: Life Technologies and Expression Analysis (LTEA) Assay for solute carrier (SLCO1B1) using HepaRG (AID 2283530). The procedure, abridged: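 Human HepaRG cultures treated for 48 h with an eight-concentration half-log series topping at 100 uM; SLCO1B1 measured by qRT-PCR and fitted bidirectionally relative to DMSO.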

Read-out in assay [13]: sulfotransferase 2A1 (SULT2A1), SULT2A1 (gene 6822)
Nature of the assay: LTEA_HepaRG_SULT2A1: Life Technologies and Expression Analysis (LTEA) Assay for sulfotransferase 2A1 (SULT2A1) using HepaRG (AID 2283531). The procedure, abridged: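 Gene-expression endpoint in a human liver cell line: SULT2A1 mRNA change after 48 h chemical treatment, curves fitted in both directions relative to 0.5% DMSO vehicle. Concentrations spanned eight half-log steps from 100 uM.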

Read-out in assay [14]: Transforming Growth Factor (TGFA), TGFA (gene 7039)
Nature of the assay: LTEA_HepaRG_TGFA: Life Technologies and Expression Analysis (LTEA) Assay for Transforming Growth Factor (TGFA) using HepaRG (AID 2283532). The procedure, abridged: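 Gene expression of TGFA was quantified by qRT-PCR after human HepaRG cells were treated for 48 h with test chemicals (eight concentrations, highest 100 uM, 0.5% DMSO). Activity in either direction was fitted relative to DMSO.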

Read-out in assay [15]: Transforming Growth Factor (TGFB1), TGFB1 (gene 7040)
As to the kind of experiment: LTEA_HepaRG_TGFB1: Life Technologies and Expression Analysis (LTEA) Assay for Transforming Growth Factor (TGFB1) Transporter using HepaRG (AID 2283533). The method, boiled down: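 Eight-point concentration-response (max 100 uM, half-log) in HepaRG under serum-free induction conditions, 48 h. TGFB1 mRNA by qRT-PCR, housekeeping-normalized.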

Read-out in another assay: TIMP1, TIMP1 (gene 7076)
As to the kind of experiment: LTEA_HepaRG_TIMP1: Life Technologies and Expression Analysis (LTEA) Assay for TIMP1 using HepaRG (AID 2283534).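 Also: TaqMan qRT-PCR signal normalized to ACTB GAPDH and POLR2A housekeeping genes.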 The method, boiled down:
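TIMP1 induction or repression in HepaRG cells after 48 h chemical exposure (eight concentrations, highest 100 uM), assessed by normalized qRT-PCR with bidirectional fitting to DMSO controls.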

Read-out in assay [16]: Tumor necrosis factor receptor 1 (TNFRSF1A), TNFRSF1A (gene 7132)
Nature of the assay: LTEA_HepaRG_TNFRSF1A: Life Technologies and Expression Analysis (LTEA) Assay for Tumor necrosis factor receptor 1 (TNFRSF1A) using HepaRG (AID 2283535). The procedure, abridged:
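Assay uses 48 h chemical treatment of differentiated HepaRG monolayers, tested in duplicate at eight concentrations from 100 uM downward in 0.5% DMSO. mRNA is normalized to ACTB, GAPDH and POLR2A, with induction or suppression fitted relative to vehicle.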

Read-out in assay [17]: Thyroid Hormone Responsive (THRSP), THRSP (gene 7069)
As to the kind of experiment: LTEA_HepaRG_THRSP: Life Technologies and Expression Analysis (LTEA) Assay for Thyroid Hormone Responsive (THRSP) using HepaRG (AID 2283536). The method, boiled down:
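Cell model: human HepaRG, approx. 100,000 cells/well, 0.5% DMSO vehicle. Exposure lasts 48 h; phenobarbital 1 mM serves as induction positive control. Gene expression is measured by qRT-PCR against three endogenous control genes.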

Read-out in assay [18]: Pyruvate Dehydrogenase Kinase 4 (PDK4), PDK4 (gene 5166)
Nature of the assay: LTEA_HepaRG_PDK4: Life Technologies and Expression Analysis (LTEA) Assay for Pyruvate Dehydrogenase Kinase 4 (PDK4) using HepaRG (AID 2283525). The procedure, abridged:
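Eight-point, half-log concentration series (max 100 uM, 0.5% DMSO) applied to differentiated HepaRG cells for 48 h in duplicate. Endpoint: PDK4 mRNA induction or repression by qRT-PCR against DMSO baseline.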

Active and inactive are the calls of the source. The calls were made as follows: active = hit-call score of the fitted dose curve at least 0.9, where 1 is the maximum; inactive = score below 0.9.

Nuclear factor NF-kappa-B p105 subunit (Homo sapiens), sequence (P19838 whole entry, looked up): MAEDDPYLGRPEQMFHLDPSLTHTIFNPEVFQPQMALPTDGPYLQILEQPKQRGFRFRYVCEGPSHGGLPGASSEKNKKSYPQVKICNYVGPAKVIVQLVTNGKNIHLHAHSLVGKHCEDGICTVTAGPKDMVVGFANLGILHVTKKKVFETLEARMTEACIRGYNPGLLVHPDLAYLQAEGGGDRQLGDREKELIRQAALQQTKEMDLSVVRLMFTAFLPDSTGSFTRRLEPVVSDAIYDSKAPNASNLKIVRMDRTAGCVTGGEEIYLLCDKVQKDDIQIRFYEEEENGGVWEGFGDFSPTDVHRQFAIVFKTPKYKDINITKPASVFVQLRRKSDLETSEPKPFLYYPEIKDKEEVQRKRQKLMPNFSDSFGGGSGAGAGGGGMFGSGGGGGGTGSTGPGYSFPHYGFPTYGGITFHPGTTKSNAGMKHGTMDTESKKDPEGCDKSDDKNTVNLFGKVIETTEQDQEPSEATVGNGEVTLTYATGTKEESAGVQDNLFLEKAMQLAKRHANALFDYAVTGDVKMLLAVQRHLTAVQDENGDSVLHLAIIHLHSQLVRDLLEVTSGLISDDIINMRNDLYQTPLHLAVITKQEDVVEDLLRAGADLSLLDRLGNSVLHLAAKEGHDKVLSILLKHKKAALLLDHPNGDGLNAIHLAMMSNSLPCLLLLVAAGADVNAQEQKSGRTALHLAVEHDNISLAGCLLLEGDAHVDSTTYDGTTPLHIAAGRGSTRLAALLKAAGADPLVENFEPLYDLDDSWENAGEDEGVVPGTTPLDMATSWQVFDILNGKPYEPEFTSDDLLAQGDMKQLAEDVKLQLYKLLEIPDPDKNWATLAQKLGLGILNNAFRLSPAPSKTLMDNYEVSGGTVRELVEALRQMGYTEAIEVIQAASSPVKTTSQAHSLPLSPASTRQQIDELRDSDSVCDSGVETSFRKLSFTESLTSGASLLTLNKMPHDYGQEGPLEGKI
Signal transducer and activator of transcription 3 (Homo sapiens), sequence (P40763 whole entry, looked up): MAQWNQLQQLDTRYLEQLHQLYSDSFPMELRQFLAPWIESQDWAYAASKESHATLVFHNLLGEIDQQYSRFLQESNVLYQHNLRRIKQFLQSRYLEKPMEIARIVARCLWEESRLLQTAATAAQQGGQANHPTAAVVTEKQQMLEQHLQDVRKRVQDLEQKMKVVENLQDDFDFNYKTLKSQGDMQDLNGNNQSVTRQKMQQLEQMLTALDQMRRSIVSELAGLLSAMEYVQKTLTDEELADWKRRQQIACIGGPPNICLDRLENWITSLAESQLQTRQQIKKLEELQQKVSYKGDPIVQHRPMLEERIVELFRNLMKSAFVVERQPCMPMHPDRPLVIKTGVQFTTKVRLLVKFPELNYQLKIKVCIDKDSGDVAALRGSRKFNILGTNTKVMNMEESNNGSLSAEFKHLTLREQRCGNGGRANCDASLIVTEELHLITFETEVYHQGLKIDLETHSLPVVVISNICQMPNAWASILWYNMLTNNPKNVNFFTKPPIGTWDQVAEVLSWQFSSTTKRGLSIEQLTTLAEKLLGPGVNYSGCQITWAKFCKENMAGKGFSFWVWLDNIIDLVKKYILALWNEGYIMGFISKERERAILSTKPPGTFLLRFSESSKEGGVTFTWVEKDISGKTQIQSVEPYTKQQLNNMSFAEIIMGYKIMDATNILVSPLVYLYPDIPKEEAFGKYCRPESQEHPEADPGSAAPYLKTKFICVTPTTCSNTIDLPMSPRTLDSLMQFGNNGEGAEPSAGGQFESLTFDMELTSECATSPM
Nuclear factor erythroid 2-related factor 2 (Homo sapiens), sequence (Q16236 whole entry, looked up): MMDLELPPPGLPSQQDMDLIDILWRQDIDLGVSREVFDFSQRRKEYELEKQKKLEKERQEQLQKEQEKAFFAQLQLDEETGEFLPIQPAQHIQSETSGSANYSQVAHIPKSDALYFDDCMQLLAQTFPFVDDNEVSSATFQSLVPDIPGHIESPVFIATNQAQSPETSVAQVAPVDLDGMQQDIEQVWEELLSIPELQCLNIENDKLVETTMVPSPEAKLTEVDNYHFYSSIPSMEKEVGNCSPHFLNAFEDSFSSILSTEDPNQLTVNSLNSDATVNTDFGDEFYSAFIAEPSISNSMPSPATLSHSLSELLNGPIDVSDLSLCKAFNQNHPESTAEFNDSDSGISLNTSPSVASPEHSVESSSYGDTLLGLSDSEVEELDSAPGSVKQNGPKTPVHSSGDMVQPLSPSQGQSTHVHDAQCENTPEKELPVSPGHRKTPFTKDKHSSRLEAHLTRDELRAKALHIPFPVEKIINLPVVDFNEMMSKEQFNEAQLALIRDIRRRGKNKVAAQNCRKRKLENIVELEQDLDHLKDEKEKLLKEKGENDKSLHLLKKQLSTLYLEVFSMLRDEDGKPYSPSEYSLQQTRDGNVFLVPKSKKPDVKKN

On to `CCCCCCCCCCCCCCCCCC(=O)O`, for which the outcome in [1] was “inactive”; in the assay with MYC, MYC (gene 4609), “inactive”; in assay [2], “inactive”; in assay [3], “inactive”; in assay [4], “inactive”; in [5], “inactive”. In addition, the outcome in assay [6], in assay [7], in assay [8], in assay [9], in [10] and in assay [11] was inactive. Besides, the outcome in assay [12] is “inactive”; in assay [13], “inactive”; in assay [14], “inactive”; in assay [15], “inactive”; with TIMP1, TIMP1 (gene 7076) it was “inactive”; in assay [16], “inactive”. Besides, in assay [17], the outcome was inactive.
Regarding `O=[N+]([O-])C(CO)(CO)CO`, the outcome in assay [1] is “inactive”; with MYC, MYC (gene 4609), “inactive”; in [2] it was “inactive”; in [3] it was “inactive”; in assay [4], “inactive”; in assay [5], “inactive”. Further, the outcome in assay [7], in [18], in assay [8], in assay [10], in assay [11] and in assay [12] was inactive. The outcome is “inactive” in assay [13]; “inactive” in [14]; “inactive” in assay [15]; “inactive” in the assay with TIMP1, TIMP1 (gene 7076); “inactive” in assay [16]; “inactive” in assay [17].
`C=CCOC(=O)c1ccccc1C(=O)OCC=C`: the outcome in assay [1] is “inactive”; with MYC, MYC (gene 4609) it was “inactive”; in [2], “inactive”; in assay [3] it was “inactive”; in assay [4], “inactive”; in [5], “inactive”. The call in assay [7], in assay [18], in assay [8], in assay [9], in assay [10] and in [11] was inactive. Also, the outcome is “inactive” in assay [12]; “inactive” in assay [13]; “inactive” in assay [14]; “inactive” in assay [15]; “inactive” with TIMP1, TIMP1 (gene 7076); “inactive” in assay [16]. Besides, the molecule was classed as inactive in assay [17].
In general, AC50 refers to the concentration giving half of the maximal activity seen. In the case of `CNCc1cc(F)ccc1Oc1ccc(Cl)c(Cl)c1`, the half-maximal activity concentration (AC50) in assay [1] is 91.2 µM (active); with MYC, MYC (gene 4609), 78.9 µM (active); in [2], 50 µM (active); in assay [3] it was 0.689 µM (active); in assay [4], 86.3 µM (active); in [5], 50 µM (active). In addition, the figures for the AC50 in [7], in assay [12] and in [13] were 86.5 µM (active), 82.6 µM (active) and 84.2 µM (active), respectively. The outcome in [18], in assay [8], in assay [9], in [10], in assay [11] and in assay [14] was inactive. The outcome is “inactive” in [15]; “inactive” with TIMP1, TIMP1 (gene 7076); “inactive” in assay [16]; “inactive” in [17].
